Measured values from PubChem BioAssay (NCATS).
Values without a mark were called inactive. Inconclusive results are not listed. A call without a number means that no potency is given here. Calls of active or inactive are those of the source. Calls come from the whole dose curve; as a rule, active = well fitted curve in the direction sought with a large enough effect; inconclusive = small, poorly fitted or top-dose-only effect, or another doubt; inactive = no such curve, though single readings can be large; an effect the other way counts as inactive or inconclusive.

Tests used:
[1] = OV-KATE Cancer Cell Toxicity qHTS against the NCATS CANVASS Library (AID 1347345); note: potency is the fitted concentration of half-maximal effect
Summary of the method: (§1)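 Step one: seed 1000 cells per well. Step two: incubate 4 h. Step three: add test compounds in 11 concentrations. Step four: culture 72 h, then add CellTiter-Glo and record luminescence after 15min.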

[2] = OV-SAHO Cancer Cell Toxicity qHTS against the NCATS CANVASS Library (AID 1347348); note: nearly all actives have a fitted effect of over 55% in size; note: potency is the fitted concentration of half-maximal effect
Summary of the method: as §1

[3] = Panc-1005 Cancer Cell Toxicity qHTS against the NCATS CANVASS Library (AID 1347349); note: nearly all actives have a fitted effect of over 60% in size; note: potency is the fitted concentration of half-maximal effect
Summary of the method: as §1

[4] = U-118MG Cancer Cell Toxicity qHTS against the NCATS CANVASS Library (AID 1347351); note: potency is the fitted concentration of half-maximal effect
Summary of the method: as §1

[5] = A2780 Cisplatin Sensitive Ovarian Cancer Cell Toxicity qHTS against the NCATS CANVASS Library (AID 1347353); note: nearly all actives have a fitted effect of over 60% in size; note: potency is the fitted concentration of half-maximal effect
Summary of the method: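 Cisplatin-sensitive A2780 ovarian cells (750/well) received compound in 11 concentrations, and were incubated 72 h at 37 °C. ATP content was measured by ATPLite luminescence; bortezomib served as control.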

[6] = HEK293 24hr Apoptosis Induction qHTS against the NCATS CANVASS Library (AID 1347359)
Summary of the method: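 HEK293 cells, 500 per well, exposed to an 11-point compound series for 24 hours at 37 degrees C. Caspase 3/7 activity read by Caspase-Glo luminescence (DEVD substrate) after 15 min at room temperature.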

[7] = biological target: Luciferin 4-monooxygenase (Photinus pyralis) (UniProt P08659); experiment: Firefly luciferase counterscreen qHTS: Assay Interference Panel against the NCATS CANVASS Library (AID 1347363); note: series mostly up to about 57 µM
Summary of the method: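 Purified P. pyralis luciferase (0.04 ug/mL, 4x reagent) added to Tris-acetate buffer with 0.013 mM D-luciferin, 0.013 mM ATP and 13.3 mM Mg-acetate; compounds preincubated 15 min, then luminescence read after 5 min, RT.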

[8] = biological target: Nuclear receptor subfamily 1 group I member 3 (Homo sapiens) (UniProt Q14994); experiment: qHTS for Constitutive Androstane Receptor (CAR) Antagonist screened against the NCATS CANVASS Library (AID 1347372); note: potency is the fitted concentration of half-maximal effect
Summary of the method: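 Luminescence readout (ONE-Glo, 30 min RT) of CYP2B6-2.2kb reporter in HepG2-hCAR cells after 24hr, 37C treatment with compound against 50 nM CITCO; CellTiter-Fluor viability read beforehand.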

[9] = qHTS for Hypoxia signaling pathway (HIF-1) agonists against the NCATS CANVASS Library (AID 1347375)
Summary of the method: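 Beta-lactamase reporter under HRE control in ME-180 cells; compounds (11-point qHTS series) added after 5 hrs plating, then 17 hrs at 37C. FRET substrate read after 2 hr; same-well CellTiter-Glo luminescence gave viability and normalization.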

[10] = DH5-alpha competent E. coli microbial cell viability qHTS against the NCATS CANVASS Library (AID 1347377); settings: outcome: dose series up to 46.1 µM unless noted
Summary of the method: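 Bacterial viability as ATP-dependent luminescence (BacTiter-Glo), read after overnight 37 °C exposure of DH5-alpha competent E. coli to compounds in 11-point titration.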

[11] = Cytotoxicity qHTS for assessment of Hepg2 cells membrane integrity screened against the NCATS CANVASS Library (AID 1347387)
Summary of the method: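 Membrane damage quantified as fluorescent LDH-release signal (ex 560, em 590 nm) in HepG2 cells treated 5 hr at 37C. qHTS format, 11 concentrations spanning 0.59 nM - 46 uM final, cells plated at 2000 per well the night before.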

[12] = qHTS for activators of dead-cell proteases activity screened against the NCATS CANVASS Library (AID 1347392);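 note: luminescence from protease leaking out of membrane-damaged cells cleaving impermeant substrate; rising signal means more cytotoxicity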
Summary of the method: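 HepG2, 2000 cells/well, 18 h attach; cpd 11-pt, 5 h 37C 5% CO2; CytoTox-Glo (AAF-aminoluciferin) 15 min RT; luminescence read.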

[13] = UWB1.289 Cancer Cell Toxicity qHTS against the NCATS CANVASS Library (AID 1347347); note: nearly all actives have a fitted effect of over 60% in size; note: potency is the fitted concentration of half-maximal effect
Summary of the method: as §1

[14] = SW1088 Cancer Cell Toxicity qHTS against the NCATS CANVASS Library (AID 1347350); note: nearly all actives have a fitted effect of over 75% in size; note: potency is the fitted concentration of half-maximal effect
Summary of the method: as §1

[15] = system: NAD(P)H diaphorase (Clostridium kluyveri); experiment: Diaphorse counterscreen qHTS: Assay Interference Panel against the NCATS CANVASS Library (AID 1347362); note: potency is the fitted concentration of half-maximal effect
Summary of the method: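 Clostridium kluyveri diaphorase in PBS + 0.01% Tween-20 preincubated 15 min with compounds. Resazurin and NADH then added for 5 min at room temperature in the dark; resorufin fluorescence read (ex 525, em 598).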

[16] = KB-8-5-11 Cancer Cell Toxicity qHTS against the NCATS CANVASS Library (AID 1347364); note: nearly all actives have a fitted effect of over 75% in size; note: potency is the fitted concentration of half-maximal effect
Summary of the method: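 Viability read as CellTiter-Glo luminescence after 72 h at 37 °C, 5% CO2. 11-point compound series on 500 KB-8-5-11 cells/well in DMEM/10% FBS. Follow-up plating included 1 uM tariquidar in the medium.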

[17] = qHTS for Hypoxia signaling pathway (HIF-1) antagonists against the NCATS CANVASS Library (AID 1347374); note: nearly all actives have a fitted effect of over 60% in size; note: potency is the fitted concentration of half-maximal effect
Summary of the method: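 Antagonism scored as loss of CoCl2-driven (60 uM stock added) HRE beta-lactamase signal, read by CCF4 FRET at 460/530 nm. Compounds were tested in an 11-point series on ME-180 reporter cells for 17 hrs at 37C, with parallel CellTiter-Glo cytotoxicity.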

[18] = qHTS for activators of Nrf2/ARE signaling pathway screened against the NCATS CANVASS Library (AID 1347391); note: nearly all actives have a fitted effect of over 60% in size; note: potency is the fitted concentration of half-maximal effect
Summary of the method: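 Eleven-point qHTS, 16 h treatment of HepG2 cells carrying an ARE-driven beta-lactamase reporter; CCF4 ratio read (405 nm excitation, 460 and 530 nm emission), with CellTiter-Glo ATP luminescence for viability.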

[19] = qHTS for inhibitors of ER calcium dysfunction: SERCaMP assay screened against the NCATS CANVASS Library (AID 1347393); note: nearly all actives have a fitted effect of over 40% in size; note: potency is the fitted concentration of half-maximal effect
Summary of the method: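 SH-SY5Y GLuc-SERCaMP, 1000 cells/well, 4 h attach; cpd 16 h, 37C/5% CO2; thapsigargin (added as 6x 600 nM) 4 h; coelenterazine; luminescence. Reduced reporter release = ER Ca stabilization.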

[20] = HPAF-II Cancer Cell Toxicity qHTS against the NCATS CANVASS Library (AID 1347346); note: potency is the fitted concentration of half-maximal effect; nearly all actives have a fitted effect of over 55% in size
Summary of the method: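 Cytotoxicity read-out was CellTiter-Glo luminescence after 72 h at 37 degrees C exposure of HPAF-II cells (1000/well) to compounds in an 11-point titration.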

Chain of Nuclear receptor subfamily 1 group I member 3 (Homo sapiens) (Q14994 whole entry, looked up): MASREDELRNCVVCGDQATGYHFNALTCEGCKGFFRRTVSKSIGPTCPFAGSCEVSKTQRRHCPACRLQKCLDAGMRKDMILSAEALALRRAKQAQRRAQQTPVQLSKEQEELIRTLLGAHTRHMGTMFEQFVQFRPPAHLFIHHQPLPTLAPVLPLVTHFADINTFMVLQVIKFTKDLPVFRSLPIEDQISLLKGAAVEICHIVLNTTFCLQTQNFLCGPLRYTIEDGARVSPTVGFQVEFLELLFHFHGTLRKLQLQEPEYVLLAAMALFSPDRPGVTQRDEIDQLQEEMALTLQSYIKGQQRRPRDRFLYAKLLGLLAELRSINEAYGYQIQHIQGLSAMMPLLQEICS
Chain of Luciferin 4-monooxygenase (Photinus pyralis) (P08659 whole entry, looked up): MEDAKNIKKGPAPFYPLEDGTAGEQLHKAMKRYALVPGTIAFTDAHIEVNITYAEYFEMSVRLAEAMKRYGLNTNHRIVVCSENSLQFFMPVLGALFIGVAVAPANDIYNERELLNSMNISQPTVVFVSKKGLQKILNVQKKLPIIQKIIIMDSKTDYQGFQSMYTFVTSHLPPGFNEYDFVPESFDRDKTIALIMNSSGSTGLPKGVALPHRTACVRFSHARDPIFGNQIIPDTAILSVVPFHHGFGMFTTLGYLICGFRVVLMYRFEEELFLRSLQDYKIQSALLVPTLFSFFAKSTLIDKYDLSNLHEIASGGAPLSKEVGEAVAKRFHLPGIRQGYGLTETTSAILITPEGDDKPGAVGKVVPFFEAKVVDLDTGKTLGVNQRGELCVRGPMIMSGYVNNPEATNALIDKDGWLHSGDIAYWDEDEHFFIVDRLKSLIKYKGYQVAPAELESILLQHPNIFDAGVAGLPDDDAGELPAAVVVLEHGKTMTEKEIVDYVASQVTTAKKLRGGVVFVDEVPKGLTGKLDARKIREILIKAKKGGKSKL

C/C=C(/C)c1cc(O)c(C)c2c1Oc1cc(O)cc(C)c1C(=O)O2
Potency [1]: inactive
Potency [2]: inactive
Potency [3]: inactive
Potency [4]: inactive
Potency [5]: inactive
Potency [6]: inactive
Potency [7]: inactive
Potency [8]: inactive
outcome [9]: inactive
outcome [10]: inactive
outcome [11]: inactive
Potency [12]: inactive

COC12OC1(C13OC1(OC)C(=O)c1cc4cc(C)oc(=O)c4c(O)c1C3O)C(O)c1c(cc3cc(C)oc(=O)c3c1O)C2=O (configuration not stated)
Potency [1]: inactive
Potency [13]: inactive
Potency [2]: inactive
Potency [3]: inactive
Potency [14]: 18.8 µM (active)
Potency [4]: inactive
Potency [5]: inactive
Potency [15]: inactive
Potency [7]: inactive
Potency [16]: inactive
Potency [8]: inactive
Potency [17]: 14.9 µM (active)
outcome [9]: inactive
outcome [10]: inactive
Potency [18]: inactive
Potency [19]: inactive

CC(=O)Oc1cc2c(c(OC(C)=O)c1C1CCc3cc(Cl)c(Cl)n31)C(=O)n1c-2cc(Cl)c1Cl (configuration not stated)
Potency [20]: 10.6 µM (active)
Potency [13]: 3.34 µM (active)
Potency [2]: 7.47 µM (active)
Potency [3]: 6.68 µM (active)
Potency [14]: 4.73 µM (active)
Potency [4]: 13.3 µM (active)
Potency [5]: 11.8 µM (active)
Potency [6]: inactive
Potency [15]: inactive
Potency [7]: inactive
Potency [16]: 14.8 µM (active)
Potency [8]: inactive
Potency [17]: 3.34 µM (active)
outcome [9]: inactive
outcome [11]: inactive
Potency [18]: inactive
Potency [12]: inactive

CN1CC[C@]2(c3cccc4c3N[C@H]3N(C)CC[C@@]43[C@]34CCN(C)[C@H]3Nc3ccccc34)c3ccccc3N[C@H]12
Potency [1]: 18.8 µM (active)
Potency [13]: 18.8 µM (active)
Potency [2]: 16.7 µM (active)
Potency [3]: 21.1 µM (active)
Potency [4]: 7.49 µM (active)
Potency [15]: inactive
Potency [16]: 18.7 µM (active)
outcome [9]: inactive
outcome [10]: inactive
outcome [11]: inactive

CC(=O)O[C@H]1c2ccccc2-c2c3c(cc4c2[C@@H]1N(C(C)=O)CC4)OCO3
Potency [1]: inactive
Potency [14]: 26.6 µM (active)
Potency [4]: inactive
Potency [6]: inactive
Potency [15]: inactive
Potency [8]: inactive
Potency [17]: inactive
outcome [9]: inactive
outcome [10]: inactive
Potency [18]: 8.31 µM (active)
Potency [19]: 34.3 µM (active)

CC(C)[C@]12CC[C@@]3(C)[C@H](C)CC[C@H](O)[C@@]3(CC1)c1cc3c(cc12)[nH]c1ccccc13
Potency [1]: inactive
Potency [4]: inactive
Potency [15]: inactive
Potency [7]: inactive
Potency [8]: inactive
Potency [17]: inactive
outcome [9]: inactive
outcome [10]: inactive
Potency [12]: inactive

COc1cc(/C=C/C(=O)OC[C@@H](Cc2ccc(O)c(OC)c2)[C@@H](COC(=O)/C=C/c2ccc(O)c(OC)c2)Cc2ccc(O)c(OC)c2)ccc1O
Potency [20]: 8.41 µM (active)
Potency [13]: 10.6 µM (active)
Potency [2]: 23.6 µM (active)
Potency [3]: 9.43 µM (active)
Potency [14]: 8.41 µM (active)
Potency [4]: 10.6 µM (active)
Potency [5]: 9.35 µM (active)
Potency [15]: inactive
Potency [7]: inactive
Potency [16]: 13.2 µM (active)
Potency [8]: inactive
Potency [17]: 7.47 µM (active)
outcome [10]: inactive
Potency [18]: inactive
Potency [19]: 3.43 µM (active)

C[n+]1cc2cc(C(N)=O)[nH]c3c(=N)c(Cl)c(N)c1c23
Potency [1]: inactive
Potency [13]: inactive
Potency [2]: inactive
Potency [14]: inactive
Potency [4]: inactive
Potency [15]: 15.3 µM (active)
Potency [16]: inactive
Potency [8]: inactive
outcome [9]: inactive
outcome [10]: inactive
Potency [18]: inactive
Potency [19]: inactive

CCC(=O)N[C@@H](C[C@H](C)C(Cl)(Cl)Cl)C(=O)N1C(=O)C=C(OC)[C@@H]1CC(C)C
Potency [1]: inactive
Potency [13]: inactive
Potency [2]: inactive
Potency [3]: inactive
Potency [4]: inactive
Potency [5]: 26.4 µM (active)
Potency [15]: inactive
Potency [7]: inactive
Potency [17]: inactive
outcome [9]: inactive
outcome [10]: inactive
outcome [11]: inactive
Potency [12]: inactive
Potency [19]: inactive

COc1cc2c(cc1OC)[C@@H](c1ccc3c(c1)OCO3)C(C)C(C)C2=O (some centres not stated)
Potency [1]: inactive
Potency [2]: inactive
Potency [4]: inactive
Potency [6]: inactive
Potency [16]: 18.7 µM (active)
Potency [8]: inactive
outcome [9]: inactive
outcome [10]: inactive
outcome [11]: inactive
Potency [12]: inactive

O[C@H]1c2ccccc2-c2c3c(cc4c2[C@@H]1NCC4)OCO3
Potency [1]: inactive
Potency [20]: 18.8 µM (active)
Potency [2]: inactive
Potency [5]: 11.8 µM (active)
Potency [6]: inactive
Potency [7]: inactive
Potency [8]: 16.6 µM (active)
Potency [17]: 18.8 µM (active)
outcome [9]: inactive
outcome [11]: inactive
Potency [18]: 18.6 µM (active)
Potency [12]: inactive

C/C=C(/C)c1c(Cl)c(OC)c(C)c2c1Oc1c(Cl)c(O)c(Cl)c(C)c1C(=O)O2
Potency [1]: inactive
Potency [20]: 13.3 µM (active)
Potency [14]: 13.3 µM (active)
Potency [4]: inactive
Potency [8]: inactive
Potency [17]: 10.6 µM (active)
outcome [11]: inactive
Potency [18]: inactive
Potency [19]: inactive

C=C[C@@]1(C)CC[C@@H]([C@H](C)C(=O)/C=C/C(C)(C)O)O1
Potency [1]: inactive
Potency [14]: inactive
Potency [4]: inactive
Potency [6]: inactive
Potency [15]: inactive
Potency [7]: inactive
Potency [8]: inactive
outcome [9]: inactive
outcome [10]: inactive
outcome [11]: inactive
Potency [18]: 13.2 µM (active)
Potency [12]: inactive

COc1ccc2[nH]c3c(c2c1)CCN1C[C@H]2C[C@@H](OC(=O)c4cc(OC)c(OC)c(OC)c4)[C@H](OC)[C@@H](OC)[C@H]2C[C@H]31
Potency [1]: inactive
Potency [20]: 13.3 µM (active)
Potency [3]: 13.3 µM (active)
Potency [6]: inactive
Potency [7]: inactive
Potency [8]: inactive
Potency [17]: inactive
outcome [9]: inactive
outcome [10]: inactive
outcome [11]: inactive
Potency [18]: inactive
Potency [12]: inactive
Potency [19]: 6.09 µM (active)
